Source: PubChem (National Center for Advancing Translational Sciences (NCATS))
The list is not random: actives were taken first. Their share in the collection is about 2.9%.
A549 tox-1: kills or reduces viability of A549 cells in Nrf2 counter-screen; hit rate 0.16% among 390,000; A549 ARE-Fluc cells, CellTiter-Fluor viability, 18-24 h; Potency, µM (series often up to 46 µM), for inactives: at the top dose activity change, negative = cytotoxicity, usual class: inhibitors; AID 504648; also: % is scaled to controls: 0 for no effect and ±100 for the full control effect
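A549 ARE_Fluc cells in 5% FBS OPTI-MEM were exposed to compounds in concentration-response for 18-24 h at 37 deg C. Viability was read by CellTiter-Fluor fluorescence (Ex 405/Em 525) after 30 min, before the luciferase read.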
Nrf2 block: blocks Nrf2 signaling; A549 ARE-Fluc reporter, luciferase luminescence, 18-24 h; Potency, µM (titrated, usually from 46 µM), inactives show at the top dose activity change, negative = inhibition, usual class: inhibitors; hit rate 2.1% among 360,000; also: % is scaled to controls: 0 for no effect and ±100 for the full control effect; nearly all actives have a fitted effect of over 60% in size
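A549 ARE_Fluc cells, 5000/well, 5% FBS OPTI-MEM; compounds in dose-response, 18-24 h at 37 °C/5% CO2; CellTiter-Fluor viability read (Ex 405/Em 525), then BugLite luciferase luminescence = Nrf2 activity.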
Nrf2 activator: Nrf2 pathway activation; AREc32 ARE-luciferase reporter (MCF7-derived line), luminescence, 24 h; Potency, µM (top dose mostly 46.1 µM), for inactives: at the top dose activation, usual class: activators; hit rate 0.31% among 410,000; AID 624171; also: % of control where 0% means no effect; nearly all actives have a fitted effect of over 65% in size
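AREc32 cells carrying an ARE-driven firefly luciferase reporter were seeded at 1000 cells/well in OPTI-MEM with 5% FBS, then exposed to compound for 24 hr at 37 deg C. Luminescence was read with Steady-Glo after 30 min at RT.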
ATXN2 expr inh: reduces ATXN2 reporter expression in HEK-293 cells; hit rate 0.72% among 360,000; HEK-293 ATXN2-luciferase reporter, luminescence, 24 h; Potency, µM (series often up to 57 µM), for inactives: top-dose activity change, negative = inhibition, actives largely listed as inhibitors; also: % is scaled to controls: 0 for no effect and ±100 for the full control effect; nearly all actives have a fitted effect of over 55% in size
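qHTS (up to 57 uM final) was run with 24 h compound exposure of reporter cells at 37 °C. Each well was multiplexed: SteadyGlo luminescence measured ATXN2-luciferase expression after a fluorogenic Gly-Phe-AFC viability readout (25 uM final).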
S2 tox: reduces viability in counter-screen for ATXN expression inhibitors; S2 cells (HEK-293 line with an ATXN2-luciferase reporter) viability, CellTiter-Fluor protease fluorescence, 24 h; AID 651635; Potency, µM (titrated, usually from 56.7 µM), usual class: cytotoxic; hit rate 0.49% among 400,000; also: nearly all actives have a fitted effect of over 40% in size
FLuc enzyme inh: counter-screen for Nrf2 inhibitors: firefly luciferase enzyme inhibition; shares compounds with Nrf2 block; purified firefly luciferase, luminescence inhibition; Potency, µM (titrated, usually from 57.5 µM), inactives show top-dose activity change, negative = inhibition, actives largely listed as inhibitors; hit rate 4% among 1,400; also: % is scaled to controls: 0 for no effect and ±100 for the full control effect; nearly all actives have a fitted effect of over 65% in size
Target sequence (P08659 whole entry, looked up): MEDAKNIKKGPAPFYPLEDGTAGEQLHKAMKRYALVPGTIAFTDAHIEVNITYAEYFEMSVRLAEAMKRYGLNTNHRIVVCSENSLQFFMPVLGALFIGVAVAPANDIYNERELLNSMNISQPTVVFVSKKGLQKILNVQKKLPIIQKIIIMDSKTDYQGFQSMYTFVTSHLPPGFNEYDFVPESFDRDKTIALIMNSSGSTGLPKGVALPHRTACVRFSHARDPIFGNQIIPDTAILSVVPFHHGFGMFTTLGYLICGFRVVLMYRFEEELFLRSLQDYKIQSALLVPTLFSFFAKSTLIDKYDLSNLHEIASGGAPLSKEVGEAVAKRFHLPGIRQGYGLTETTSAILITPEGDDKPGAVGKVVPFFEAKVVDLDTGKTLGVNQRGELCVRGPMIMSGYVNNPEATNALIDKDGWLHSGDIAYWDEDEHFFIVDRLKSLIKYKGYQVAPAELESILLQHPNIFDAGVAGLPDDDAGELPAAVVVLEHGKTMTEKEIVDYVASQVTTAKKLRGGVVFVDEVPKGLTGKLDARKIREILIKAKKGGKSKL
A549 tox-2: counter-screen for Nrf2 inhibitors: cytotoxicity in A549 ARE cells | shares compounds with Nrf2 block | A549 ARE-Fluc cells, cytotoxicity counterscreen | Potency, µM (titrated, usually from 46.1 µM), for inactives: top-dose activity change, negative = cytotoxicity, usual class: inhibitors | hit rate 2% among 1,400 | AID 720523;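 also: cells exposed to compounds for 18 to 24 hours; % is scaled to controls: 0 for no effect and ±100 for the full control effect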
Nrf2 ARE inh: reduces Nrf2 ARE reporter signal in A549 cells | A549 ARE-firefly luciferase reporter, luminescence | shares compounds with Nrf2 block | hit rate 74% among 1,400 | Potency, µM (highest dose often 46.1 µM), inactives show at the highest dose activity change, negative = inhibition, most hits filed as inhibitors | AID 720524; also: % is scaled to controls: 0 for no effect and ±100 for the full control effect; nearly all actives have a fitted effect of over 65% in size
* marks the source's active call; other numbers are inactive results; i = inactive; ? = inconclusive; . = no result given; [ ] = remark or other dose. Calls follow the shape of the dose curve; as a rule, active = well fitted curve in the direction sought with a large enough effect; inconclusive = small, poorly fitted or top-dose-only effect, or another doubt; inactive = no such curve, though single readings can be large; an effect the other way counts as inactive or inconclusive. Potency is read from the fitted curve at half-maximal effect.

SMILES	A549 tox-1	Nrf2 block	Nrf2 activator	ATXN2 expr inh	S2 tox	FLuc enzyme inh	A549 tox-2	Nrf2 ARE inh
O=C(Nc1ccc2c(c1)OCO2)Nc1ccc2c(c1)OCO2	6%	?	0%	12%	i	.	.	.
CSc1ccc(CCNc2ncnc3onc(-c4ccc(Cl)cc4)c23)cc1	3%	9.2µM*	0%	.	.	2%	-3%	?
C#Cc1cccc(C(=O)NCc2nc(-c3ccccc3NC(C)=O)oc2C)c1	.	.	.	.	i	.	.	.
Cc1ncc2c(c1CNS(=O)(=O)N(C)C)CCN(C(=O)/C=C/c1cccc(F)c1)C2	.	.	.	.	i	.	.	.
O=c1n(Cc2ccccc2)nc2n1-c1cc(Cl)ccc1OC2	2%	26%	1%	15%	i	.	.	.
CC(=O)OC1=CN(Cc2ccccc2)S(=O)(=O)c2ccccc21	3%	7%	0%	-1%	i	.	.	.
COc1cccc(-c2ncc3ccccc3c2COC(=O)N2CCCCC2)c1	-2%	5.8µM*	3%	-21%	i	-22%	-1%	?
CC(C)Nc1cccc(S(=O)(=O)N2CCCN(S(=O)(=O)c3ccc4c(c3)OCCO4)CC2)c1	-3%	?	.	.	.	.	.	.
CCc1nc(N)nc(N)c1-c1ccc(Cl)c([N+](=O)[O-])c1	-1%	0.37µM*	8%	?	?	1%	-5%	0.92µM*
COC(=O)c1ccc(CSc2nc3ccccc3[nH]2)o1	-3%	-9%	0%	21%	i	.	.	.
Cc1nnsc1C(=O)Nc1ccc(S(=O)(=O)N2CCC(C)CC2)cc1	-15%	9.2µM*	0%	-13%	i	-1%	0%	5.2µM*
NC(=O)c1cccc2cc3ccccc3cc12	-1%	-21%	0%	-15%	.	.	.	.
CCc1ccc(NC(=O)C2CCN(S(=O)(=O)c3cccs3)CC2)cc1	-26%	3.7µM*	5%	-2%	i	-4%	-8%	9.2µM*
O=C(COC(=O)c1ccc[nH]c1=O)Nc1ccc(N2CCCCC2)cc1	-1%	2.3µM*	-3%	.	.	11µM*	-1%	4.1µM*
c1ccc2c(N=NN3CCCCC3)ccnc2c1	.	.	.	.	.	-24%	-24%	5.8µM*
Cc1ccccc1NC1=C(Cl)C(=O)OC1OC(=O)c1ccccc1C (stereo unspecified)	?	1.6µM*	?	-15%[11.3 µM]	i	-4%	-2%	?
Cc1ccc(C)c(N2CCN(C3=C(c4ccccc4)C(=O)c4ccccc43)CC2)c1	-4%	8%	0%	9%	?	.	.	.
CCN(CC)CCOC(=O)c1ccc(NC(=O)c2cc3c(s2)-c2ccccc2OC3)cc1	?	?	7%	?	i	.	.	.
Cc1ccc(-c2nc3cccc(C)n3c2Nc2ccc(F)cc2)o1	1%	-11%	.	.	.	.	.	.
COc1ccc(CN(C)C(=O)/C=C/c2ccc(S(=O)(=O)N3CCCCCC3)cc2)cc1	-15%	9.2µM*	2%	-6%	i	-12%	-18%	?
CCOC(=O)c1cc(-c2ccc(C)cc2)n(CCC(=O)NCc2ccccc2)c1C	-21%	8.2µM*	0%	-16%	?	1%	-15%	-23%
C/C(=C(\CCO)SS/C(CCO)=C(\C)N(C=O)Cc1cnc(C)nc1N)N(C=O)Cc1cnc(C)nc1N	.	.	.	17%	i	.	.	.
COc1cc2c(NC3CCN(C(C)C)CC3)nc(N3CCCN(C)CC3)nc2cc1OCCOCCN(C)C	.	.	.	.	.	1%	-37%	6.5µM*
CC(=NNC(=S)N1CC2CCC(CC2)C1)c1ccncn1	16µM*	1.3µM*	15%	0.32µM*	?	11µM*	?	0.37µM*
Clc1cccc(-n2nnnc2NCc2ccccc2Oc2ccccn2)c1Cl	.	.	.	-9%	.	.	.	.
SMILES	A549 tox-1	Nrf2 block	Nrf2 activator	ATXN2 expr inh	S2 tox	FLuc enzyme inh	A549 tox-2	Nrf2 ARE inh
Cc1ccccc1C1(CC(=O)N2CC3CC4CC(C3)CC2C4)CC(=O)N(Cc2cccnc2)C1=O (stereo unspecified)	.	.	.	.	i	.	.	.
COc1ccc(C2C3C=CCCC3(C)C(=O)N2Cc2ccccc2)cc1Cl (stereo unspecified)	5%	?	.	.	.	.	.	.
COC1[C@@H](O[C@@H]2O[C@H](C)[C@@H](O[C@H]3C[C@@](C)(O)[C@H](OC(=O)CC(C)C)[C@H](C)O3)[C@H](N(C)C)[C@H]2O)[C@@H](CC=O)C[C@@H](C)[C@@H](O)/C=C/C=C/C[C@@H](C)OC(=O)C[C@H]1OC(C)=O (stereo partly specified)	.	.	.	.	i	.	.	.
CC(=O)C1(O)Cc2c(O)c3c(c(O)c2C(OC2CC(N)C(O)C(C)O2)C1)C(=O)c1c(O)cccc1C3=O (stereo unspecified)	.	.	.	.	.	-28%	?	0.46µM*
CC1(c2ccc3ccccc3c2)NC(=O)N(CC(=O)N2CCN(Cc3ccccc3)CC2)C1=O (stereo unspecified)	?	1.3µM*	3%	-35%	i	2%	-5%	4.6µM*
COc1ccc(SCC(CC(C)C)N2CCN(C)CCC2=O)cc1 (stereo unspecified)	-1%	?	.	.	.	.	.	.
CCc1ccc(NC(=O)CCNS(=O)(=O)c2ccc3c(c2)CCCC(=O)N3)cc1	9%	4%	-1%	2%	i	.	.	.
COc1ccc(OC)c(-c2cc(C(=O)Nc3c(C)nn(Cc4ccc(Cl)cc4)c3C)no2)c1	0%	.	1%	-30%	i	.	.	.
COc1ccccc1CNC(=O)CCCc1nnc2n(CC(C)C)c(=O)c3sccc3n12	-1%	5%	1%	.	.	.	.	.
Cc1ccc(NC(=S)N(CCCN2CCCC2)Cc2cccn2Cc2ccc(Cl)cc2)cc1C	?	?	0%	-25%	i	.	.	.
COc1ccc2[nH]c3c(C)c4ccncc4c(C)c3c2c1	?	8.2µM*	-3%	2µM*	?	-26%	?	2.6µM*
Cc1nc2ccccc2c2oc(C(=O)NCc3ccccn3)cc12	-13%	?	2%	-13%	i	.	.	.
